The values that follow come from PubChem BioAssay (NCATS).

This is one part of the list. Results filed as inconclusive are left out. Activity calls are given as the source filed them. Calls come from the whole dose curve; as a rule, active = well fitted curve in the direction sought with a large enough effect; inconclusive = small, poorly fitted or top-dose-only effect, or another doubt; inactive = no such curve, though single readings can be large; an effect the other way counts as inactive or inconclusive.
Potency is the fitted concentration of half-maximal effect.

Sequence of Flap endonuclease 1 (Homo sapiens) (P39748 whole entry, looked up): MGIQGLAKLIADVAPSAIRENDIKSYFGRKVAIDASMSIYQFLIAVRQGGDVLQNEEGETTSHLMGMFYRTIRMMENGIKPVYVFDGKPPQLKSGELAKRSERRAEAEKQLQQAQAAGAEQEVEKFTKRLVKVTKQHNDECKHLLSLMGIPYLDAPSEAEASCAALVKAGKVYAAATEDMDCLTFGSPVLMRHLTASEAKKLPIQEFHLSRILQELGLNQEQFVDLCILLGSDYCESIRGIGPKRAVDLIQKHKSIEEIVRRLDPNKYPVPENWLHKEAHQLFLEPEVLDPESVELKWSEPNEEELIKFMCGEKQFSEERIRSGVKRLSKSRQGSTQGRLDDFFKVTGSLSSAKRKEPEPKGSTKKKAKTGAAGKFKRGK
Sequence of Phosphoglycerate kinase, glycosomal (Trypanosoma brucei brucei) (P07378 whole entry, looked up): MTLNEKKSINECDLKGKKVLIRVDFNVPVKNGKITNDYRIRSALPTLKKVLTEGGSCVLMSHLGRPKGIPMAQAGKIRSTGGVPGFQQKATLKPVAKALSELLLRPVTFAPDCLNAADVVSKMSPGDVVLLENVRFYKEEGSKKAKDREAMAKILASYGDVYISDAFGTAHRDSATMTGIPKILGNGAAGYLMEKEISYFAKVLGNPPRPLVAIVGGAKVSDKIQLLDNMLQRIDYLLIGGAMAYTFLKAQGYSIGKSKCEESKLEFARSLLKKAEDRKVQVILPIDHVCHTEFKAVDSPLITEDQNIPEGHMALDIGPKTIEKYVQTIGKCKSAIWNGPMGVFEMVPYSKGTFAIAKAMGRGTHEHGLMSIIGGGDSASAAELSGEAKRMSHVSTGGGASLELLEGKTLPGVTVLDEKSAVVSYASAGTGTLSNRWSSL

The first assay deals with Phosphoglycerate kinase, glycosomal (Trypanosoma brucei brucei) (UniProt P07378). The experiment in a line: qHTS for inhibitors of Phosphogylcerate Kinase: Hit Validation Screen (AID 686980). Note: nearly all actives have a fitted effect of over 65% in size. The settings on record: TbPGK coupled GAPDH assay, Kinase-Glo luminescence. In short, it runs like this:
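Recombinant glycosomal PGK reaction used 1,3-bisphosphoglycerate generated in-well by GAPDH (100nM final) in 100mM TEA pH 7.6, 5mM MgCl2, 0.01% Tween-20. After 60 minutes at room temperature, ATP was read by Kinase-Glo Plus luminescence end-point.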
`Cc1nonc1C(=O)N/N=C/c1ccc(O)cc1`: the Potency is 5.8 µM (active).

As to `O=C1/C(=C/c2cccs2)CCc2ccccc21`, the Potency was 14.6 µM (active).

For `COc1ccc(Cl)cc1NC(=O)CCS(=O)(=O)c1ccc(Br)cc1`, the Potency was 5.17 µM (active).

Take `Cc1ccnc(NC(=O)c2ccoc2C)c1`: the Potency was 14.6 µM (active).

`O=C(Oc1ccc(-c2nc(-c3ccccn3)no2)cc1)c1ccccc1`: the Potency was 16.3 µM (active).

On to `Cc1ccc(C(=O)O)cc1-c1ccc(/C=C2\SC(=O)N(CC(=O)Nc3ccc4c(c3)OCO4)C2=O)o1`, for which the Potency was 8.19 µM (active).

For `O=C(CSc1nc2ccccc2c(=O)[nH]1)Nc1nc(-c2ccc(Br)cc2)cs1`, the Potency is 4.11 µM (active).

For the molecule `C=CCn1c(C)cc(C2=NNC(=NCC)SC2)c1C`, the Potency is 11.6 µM (active).

As for `C=CC1=C(C(=O)O)N2C(=O)[C@@H](NC(=O)/C(=N/OCC(=O)O)c3csc(N)n3)[C@H]2SC1`, the Potency was 0.116 µM (active).

`Cc1c(CC(=O)N2CCN(C(=O)C3COc4ccccc4O3)CC2)c(=O)oc2c(O)c(O)ccc12` (centres undefined): the Potency was 2.59 µM (active).

Consider `COCCCn1c(Cc2csc(Nc3cccc(Cl)c3)n2)nnc1SCC(=O)OC1CCCCC1`, for which the Potency is 9.19 µM (active).

The target in a further assay is DNA polymerase iota (Homo sapiens) (UniProt Q9UNA4). The experiment in a line: qHTS for Inhibitors of Polymerase Iota: Confirmatory Assay for Cherry-picked Compounds (AID 720496). The settings on record: Pol iota primer extension, TAMRA/BHQ fluorescence. Put shortly: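 Using TAMRA dequenching as read-out, activity of 10 nM human Pol iota on 50 nM (final) primer/reporter/template substrate was tracked from 0 to 10 min, following a 15 min room-temperature compound preincubation.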
Sequence of DNA polymerase iota (Homo sapiens) (Q9UNA4 whole entry, looked up): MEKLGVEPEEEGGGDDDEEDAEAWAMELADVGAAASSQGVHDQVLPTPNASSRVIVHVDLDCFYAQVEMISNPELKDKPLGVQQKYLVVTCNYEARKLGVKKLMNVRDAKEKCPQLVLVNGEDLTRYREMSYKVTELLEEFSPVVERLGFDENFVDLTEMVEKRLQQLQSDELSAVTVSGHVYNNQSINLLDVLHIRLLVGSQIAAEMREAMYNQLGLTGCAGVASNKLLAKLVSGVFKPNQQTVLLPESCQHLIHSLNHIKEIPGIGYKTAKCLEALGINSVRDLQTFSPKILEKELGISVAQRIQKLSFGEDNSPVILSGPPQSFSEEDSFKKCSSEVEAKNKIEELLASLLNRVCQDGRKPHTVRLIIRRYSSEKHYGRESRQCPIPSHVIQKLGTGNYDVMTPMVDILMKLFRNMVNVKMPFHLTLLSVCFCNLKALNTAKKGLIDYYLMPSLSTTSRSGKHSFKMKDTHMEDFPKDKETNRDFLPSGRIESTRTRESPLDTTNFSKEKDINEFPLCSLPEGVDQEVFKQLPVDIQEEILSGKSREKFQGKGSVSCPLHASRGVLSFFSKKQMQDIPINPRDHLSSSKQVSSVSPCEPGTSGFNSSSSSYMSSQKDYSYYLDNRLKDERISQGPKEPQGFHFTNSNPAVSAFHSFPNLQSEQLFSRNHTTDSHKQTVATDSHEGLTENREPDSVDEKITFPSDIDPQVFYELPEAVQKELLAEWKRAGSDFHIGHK
Turning to `COc1ccc(Cl)cc1NC(=O)CCS(=O)(=O)c1ccc(Br)cc1`, the Potency is 18.9 µM (active).

In the case of `Cc1ccc(C(=O)O)cc1-c1ccc(/C=C2\SC(=O)N(CC(=O)Nc3ccc4c(c3)OCO4)C2=O)o1`, the Potency was 7.52 µM (active).

In the case of `O=C(CSc1nc2ccccc2c(=O)[nH]1)Nc1nc(-c2ccc(Br)cc2)cs1`, the Potency was 21.2 µM (active).

For `C=CC1=C(C(=O)O)N2C(=O)[C@@H](NC(=O)/C(=N/OCC(=O)O)c3csc(N)n3)[C@H]2SC1`, the Potency was 2.67 µM (active).

For the molecule `Cc1c(CC(=O)N2CCN(C(=O)C3COc4ccccc4O3)CC2)c(=O)oc2c(O)c(O)ccc12` (centres undefined), the Potency is 15 µM (active).

In the next assay the target is Flap endonuclease 1 (Homo sapiens) (UniProt P39748). The assay is described as follows: qHTS Assay for the Inhibitors of FEN1: Confirmatory Assay for Cherry-picked Compounds (AID 720498). Note: nearly all actives have a fitted effect of over 60% in size. The settings on record: FEN1 flap cleavage, TAMRA/BHQ2 fluorogenic DNA substrate. In short, it runs like this:
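Human FEN1 (10 nM reagent) was preincubated with compounds for 15 min at room temperature, then 50 nM final double-flap DNA substrate (5'-TAMRA flap, BHQ-2 quencher strand) was added. Fluorescence (ex 525/em 598 nm) was read at 0 and 15 min.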
Background: qHTS replaces the single test concentration by a dilution series.
Take `Cc1ccc(C(=O)O)cc1-c1ccc(/C=C2\SC(=O)N(CC(=O)Nc3ccc4c(c3)OCO4)C2=O)o1`: the Potency was 19 µM (active).

For the molecule `O=C(CSc1nc2ccccc2c(=O)[nH]1)Nc1nc(-c2ccc(Br)cc2)cs1`, the Potency was 60.1 µM (active).

Regarding `C=CC1=C(C(=O)O)N2C(=O)[C@@H](NC(=O)/C(=N/OCC(=O)O)c3csc(N)n3)[C@H]2SC1`, the Potency was 33.8 µM (active).
